For 22 compounds, growth inhibition results are on record in PubChem BioAssay (NCI).

Where “and” joins values, the source holds several entries; their conditions need not be identical. Identical values can stand only once. Compounds without any hit were thinned out: in the full panel of roughly 79,000, 15% have a hit. More than one record can exist for a structure, and the calls need not agree. Calls of active or inactive are those of the source. Rule as the data show it: active = growth inhibition above about 70%; inactive = the rest.

A short description of test [1]: NCI Yeast Anticancer Drug Screen. Data for the rad50 strain (AID 155).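 Also: 0% = growth of vehicle-only cultures of the same strain.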 As to conditions: S. cerevisiae rad50 strain growth inhibition; at 50.0 µM; stronger effect = higher value. The essentials:
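Growth of the mutant yeast was measured after compound exposure and referenced to vehicle-treated cultures.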

Test [2] can be described thus: NCI Yeast Anticancer Drug Screen. Data for the mec2-1 strain (AID 157). As to conditions: S. cerevisiae mec2-1 strain, at 50.0 µM, stronger effect = higher value. The method, boiled down: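 mec2-1 yeast strain, carrying an alteration in DNA damage repair or cell cycle control, was exposed to compounds; growth inhibition was measured relative to vehicle-treated controls.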
A short description of test [3]: NCI Yeast Anticancer Drug Screen. Data for the sgs1 mgt1 strain (AID 161).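 Also: 0% = growth of cultures given vehicle only.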 To be noted: S. cerevisiae sgs1 mgt1 strain, at 50.0 µM, stronger effect = higher value. The essentials:
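This yeast growth screen uses a strain with defined DNA-repair lesions; compound-treated growth is compared with vehicle-treated growth.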

Test [4] can be described thus: NCI Yeast Anticancer Drug Screen. Data for the cln2 rad14 strain (AID 165).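 Also: 0% = growth equal to vehicle treated cultures.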 As to conditions: S. cerevisiae cln2 rad14 strain, at 50.0 µM, stronger effect = higher value. The method, boiled down:
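Yeast carrying cln2 and rad14 alterations (cell cycle control and DNA damage repair) were exposed to compounds. Growth inhibition was measured against vehicle-treated controls.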

Test [5] in a line: NCI Yeast Anticancer Drug Screen. Data for the bub3 strain (AID 167). To be noted: S. cerevisiae bub3 mutant strain, at 50.0 µM, stronger effect = higher value. The essentials: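 Whole-cell yeast assay. The mutant strain was incubated with compounds, and growth inhibition was determined by comparison with vehicle-treated cells.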
The nature of test [6]: NCI Yeast Anticancer Drug Screen. Data for the mlh1 rad18 strain (AID 175). To be noted: S. cerevisiae mlh1 rad18 strain growth inhibition; at 50.0 µM; stronger effect = higher value. The essentials:
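Growth inhibition of the yeast strain was measured after compound exposure and expressed relative to vehicle-treated controls. The strain carries defined defects in DNA damage repair.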

Regarding `C/C=C/C=C/c1cc2cc3c(c(O)c2c(=O)[nH]1)C1(CC3)C(O)=c2c(=O)c3c(=O)cc(OC)c(=O)c=3c(=O)c2=C1O` (configuration not stated), the growth inhibition in test [1] was 86.8% (active) and 80.7% (active); in test [2], 89.8% (active) and 74.3% (active); in test [3], 88.7% (active) and 75.2% (active); in test [4] it was 81.8% (active) and 60% (inactive); in test [5], 83% (active) and 80.5% (active); in test [6] it was 78.6% (active).

On to `CCOc1ccc(C=O)cc1OC`, for which the growth inhibition in test [1] is -29.6% (inactive) and -0.5% (inactive); in test [2] it was -53.1% (inactive) and -10.4% (inactive); in test [3] it was -52.6% (inactive) and 0.25% (inactive); in test [4] it was -6.4% (inactive) and 4.25% (inactive); in test [5] it was -26.9% (inactive) and -0.4% (inactive); in test [6] it was -11.4% (inactive) and 0.1% (inactive).

Take `CCCCCCC1OCC(CC)C(CCC)O1` (configuration not stated): the growth inhibition in test [1] was 24.4% (inactive) and 2% (inactive); in test [2], 23.6% (inactive) and 6.9% (inactive); in test [3], 17.1% (inactive) and -6.05% (inactive); in test [4], -12.2% (inactive) and -9.7% (inactive); in test [5], 17.2% (inactive) and 15.2% (inactive); in test [6], 30.4% (inactive) and -9.4% (inactive).

As to `C=C1C(=O)OC2C1CCC(C)C1CCC(=O)OC12C` (configuration not stated), the growth inhibition in test [1] was 50.9% (inactive) and -7.2% (inactive); in test [2], 58.8% (inactive) and -1.4% (inactive); in test [3], 43.1% (inactive) and 17.2% (inactive); in test [4], 35% (inactive) and 18.6% (inactive); in test [5], 64% (inactive) and 13.6% (inactive); in test [6], 54.5% (inactive) and 3.8% (inactive).

Regarding `O=C(O)C1C2OC(C(Br)C2Br)C1C(=O)O` (configuration not stated), the growth inhibition was -12.3% (inactive) and -7.9% (inactive) in test [1]; 15.1% (inactive) and -12.1% (inactive) in test [2]; -2.45% (inactive) and -26.4% (inactive) in test [3]; 71.8% (active) and 12.1% (inactive) in test [4]; 94.5% (active) and -11.8% (inactive) in test [5]; 13.9% (inactive) and -0.15% (inactive) in test [6].

Regarding `Cc1ccc(S(=O)(=O)N(C)c2ccccc2)cc1`, the growth inhibition in test [1] is -18.6% (inactive) and -3.7% (inactive); in test [2], -50.7% (inactive) and -1.25% (inactive); in test [3] it was -0.55% (inactive) and 10.2% (inactive); in test [4] it was 1.2% (inactive) and -25.4% (inactive); in test [5], 11.8% (inactive) and 16.3% (inactive); in test [6] it was -10% (inactive) and 9.95% (inactive).

As to `NCC1CCC(CN)CC1` (configuration not stated), the growth inhibition in test [1] is -23.9% (inactive) and -37.9% (inactive); in test [2], -40.7% (inactive) and -33.4% (inactive); in test [3] it was -17.6% (inactive) and -24.7% (inactive); in test [4], -5.15% (inactive) and 12.1% (inactive); in test [5] it was -28.9% (inactive) and -25.8% (inactive); in test [6], -19.9% (inactive) and -7.3% (inactive).

In the case of `O=C1NC(=O)C(=Nc2c(O)[nH]c(=O)[nH]c2=O)C(=O)N1`, the growth inhibition is 2.65% (inactive) and -11% (inactive) in test [1]; -11.9% (inactive) and -14.3% (inactive) in test [2]; 2.3% (inactive) and -10.6% (inactive) in test [3]; -25.2% (inactive) and -31.8% (inactive) in test [4]; 1.1% (inactive) and 16.6% (inactive) in test [5]; 12.1% (inactive) and -13.1% (inactive) in test [6].

As for `CCCCCCC1OCC(COC)O1` (configuration not stated), the growth inhibition in test [1] was 5.25% (inactive) and 2.25% (inactive); in test [2], -3.1% (inactive) and -10.5% (inactive); in test [3], -1.9% (inactive) and -11.1% (inactive); in test [4], -4.55% (inactive) and 6% (inactive); in test [5], 0.5% (inactive) and -2.35% (inactive); in test [6] it was -2.45% (inactive) and -10.2% (inactive).

Regarding `CC/C(=N/NC(N)=O)C1=CCCCC1`, the growth inhibition is -5.6% (inactive) and 3.4% (inactive) in test [1]; -3.7% (inactive) and -0.85% (inactive) in test [2]; -1.5% (inactive) and -15.2% (inactive) in test [3]; -35.5% (inactive) and -33.9% (inactive) in test [4]; -15.2% (inactive) and -9.7% (inactive) in test [5]; -0.4% (inactive) and -14.7% (inactive) in test [6].

Regarding `COC(=O)C1(C)CCCC2(C)c3cc(OC)ccc3C=CC12` (configuration not stated), the growth inhibition in test [1] is 14.5% (inactive) and 6.75% (inactive); in test [2], -1.8% (inactive) and 8.1% (inactive); in test [3], -0.6% (inactive) and 2.55% (inactive); in test [4] it was -0.6% (inactive) and 4.75% (inactive); in test [5] it was 2.5% (inactive) and 21.5% (inactive); in test [6], 4.45% (inactive) and 1.2% (inactive).

Take `Nc1ccc(C(F)(F)F)cc1[N+](=O)[O-]`: the growth inhibition in test [1] was -33.3% (inactive) and 12.1% (inactive); in test [2] it was -19.9% (inactive) and 5.6% (inactive); in test [3], -49.6% (inactive) and 12.5% (inactive); in test [4], -43.6% (inactive) and 10.2% (inactive); in test [5], -35.1% (inactive) and 3.5% (inactive); in test [6], -22.5% (inactive) and 9.15% (inactive).

`CCOC(=O)CNC(=O)c1ccccc1`: the growth inhibition was 3.7% (inactive) and -12.2% (inactive) in test [1]; -7% (inactive) and -36.4% (inactive) in test [2]; -9.55% (inactive) and -7.05% (inactive) in test [3]; -8% (inactive) and -13.8% (inactive) in test [4]; -2.35% (inactive) and 27.1% (inactive) in test [5]; -1% (inactive) and -4.65% (inactive) in test [6].

For `O=[N+]([O-])c1cc(S(=O)(=O)O)ccc1Cl`, the growth inhibition was -9.65% (inactive) and 14.6% (inactive) in test [1]; 3.25% (inactive) and -1.15% (inactive) in test [2]; -9.3% (inactive) and -7.65% (inactive) in test [3]; 9.2% (inactive) and 12.7% (inactive) in test [4]; 0.1% (inactive) and 6.25% (inactive) in test [5]; 15.2% (inactive) and 14.8% (inactive) in test [6].

On to `CC(C)(SCc1ccccc1)C(N)C(=O)O` (configuration not stated), for which the growth inhibition was 8.05% (inactive) and -6.85% (inactive) in test [1]; 10.3% (inactive) and -17% (inactive) in test [2]; 1.65% (inactive) and -33.1% (inactive) in test [3]; 2.2% (inactive) and -33.8% (inactive) in test [4]; -3.45% (inactive) and -31.3% (inactive) in test [5]; 6.1% (inactive) and -10.3% (inactive) in test [6].

On to `Nc1ccc(O)c2c1C(=O)c1c(O)ccc(N)c1C2=O`, for which the growth inhibition in test [1] was 59.8% (inactive) and 13.4% (inactive); in test [2], 11.4% (inactive) and -13.4% (inactive); in test [3] it was 16.4% (inactive) and -0.55% (inactive); in test [4], -16.1% (inactive) and -0.65% (inactive); in test [5] it was 43.2% (inactive) and 8.25% (inactive); in test [6], 42.1% (inactive) and 11.8% (inactive).

As to `CCCCCCCc1ccc(OC2OC(COC(C)=O)C(OC(C)=O)C(OC(C)=O)C2OC(C)=O)cc1` (configuration not stated), the growth inhibition in test [1] was -7% (inactive) and -26.1% (inactive); in test [2], -12.1% (inactive) and 13.8% (inactive); in test [3] it was -30.4% (inactive) and 1.4% (inactive); in test [4], -7.45% (inactive) and 37.9% (inactive); in test [5], 5.55% (inactive) and 9.7% (inactive); in test [6], -6% (inactive) and 10.6% (inactive).

Turning to `CCc1cc(-c2ccc(OC)cc2)c(C#N)c(=S)n1C1OC(COC(C)=O)C(OC(C)=O)C(OC(C)=O)C1OC(C)=O` (configuration not stated), the growth inhibition in test [1] is 40% (inactive) and 5.75% (inactive); in test [2], 1.35% (inactive) and -4.9% (inactive); in test [3], -10.4% (inactive) and -18.7% (inactive); in test [4], -20.9% (inactive) and -29.4% (inactive); in test [5], -0.9% (inactive) and 1.85% (inactive); in test [6], 11.2% (inactive) and 7.05% (inactive).

For the compound `O=[N+]([O-])c1ccc2[nH]c(=S)[nH]c(=S)c2c1`, the growth inhibition in test [1] is -27.1% (inactive) and 17.1% (inactive); in test [2] it was -49.4% (inactive) and 35.7% (inactive); in test [3], 5.25% (inactive) and 51% (inactive); in test [4] it was 7.7% (inactive) and 36.5% (inactive); in test [5], -5.7% (inactive) and -1.3% (inactive); in test [6] it was 12.2% (inactive) and 16.4% (inactive).

Turning to `Cc1cc(=O)[nH]c2ccc(Cc3ccccc3)cc12`, the growth inhibition is -1.2% (inactive) and 28.1% (inactive) in test [1]; 10.4% (inactive) and 5.75% (inactive) in test [2]; -7.75% (inactive) and 17.6% (inactive) in test [3]; -26.2% (inactive) and 6% (inactive) in test [4]; -4.6% (inactive) and -2.65% (inactive) in test [5]; 16.9% (inactive) and 21.9% (inactive) in test [6].

Consider `O=[N+]([O-])c1ccccc1S(=O)(=O)Oc1ccccc1`, for which the growth inhibition is 10.1% (inactive) and 54.7% (inactive) in test [1]; 2.5% (inactive) and -9.2% (inactive) in test [2]; 5.45% (inactive) and 46.3% (inactive) in test [3]; -12.9% (inactive) and 1% (inactive) in test [4]; -8.65% (inactive) and -14.5% (inactive) in test [5]; 5.25% (inactive) and 32.4% (inactive) in test [6].

For the compound `NNC(=O)NC(N)=O`, the growth inhibition was -48.6% (inactive) and -20.2% (inactive) in test [1]; -26.1% (inactive) and -25.7% (inactive) in test [2]; -27.2% (inactive) and -9.95% (inactive) in test [3]; -20.4% (inactive) and -17.9% (inactive) in test [4]; 1.2% (inactive) and -27.1% (inactive) in test [5]; -4.3% (inactive) and -22.3% (inactive) in test [6].
